For some assays here: Measured potencies and affinities stand elsewhere.
Tests used:
Design in all cases: scale not given: direction of the effect not stated beside the values
[1] = biological target: Protein translocase subunit SecA (Escherichia coli (strain K12)) (UniProt P10408); experiment: Assay to Identify E. coli SecA ATPase Inhibitors; format: functional; conditions: 30 µM
[2] = biological target: T1, Ubiquitin-activating enzyme e1, putative (Leishmania donovani (strain BPK282A1)) (UniProt E9BSI1); experiment: Leishmania donovani Ubiquitin Activating Enzyme (LdE1); format: functional; conditions: 30 µM
T1 sequence (whole entry): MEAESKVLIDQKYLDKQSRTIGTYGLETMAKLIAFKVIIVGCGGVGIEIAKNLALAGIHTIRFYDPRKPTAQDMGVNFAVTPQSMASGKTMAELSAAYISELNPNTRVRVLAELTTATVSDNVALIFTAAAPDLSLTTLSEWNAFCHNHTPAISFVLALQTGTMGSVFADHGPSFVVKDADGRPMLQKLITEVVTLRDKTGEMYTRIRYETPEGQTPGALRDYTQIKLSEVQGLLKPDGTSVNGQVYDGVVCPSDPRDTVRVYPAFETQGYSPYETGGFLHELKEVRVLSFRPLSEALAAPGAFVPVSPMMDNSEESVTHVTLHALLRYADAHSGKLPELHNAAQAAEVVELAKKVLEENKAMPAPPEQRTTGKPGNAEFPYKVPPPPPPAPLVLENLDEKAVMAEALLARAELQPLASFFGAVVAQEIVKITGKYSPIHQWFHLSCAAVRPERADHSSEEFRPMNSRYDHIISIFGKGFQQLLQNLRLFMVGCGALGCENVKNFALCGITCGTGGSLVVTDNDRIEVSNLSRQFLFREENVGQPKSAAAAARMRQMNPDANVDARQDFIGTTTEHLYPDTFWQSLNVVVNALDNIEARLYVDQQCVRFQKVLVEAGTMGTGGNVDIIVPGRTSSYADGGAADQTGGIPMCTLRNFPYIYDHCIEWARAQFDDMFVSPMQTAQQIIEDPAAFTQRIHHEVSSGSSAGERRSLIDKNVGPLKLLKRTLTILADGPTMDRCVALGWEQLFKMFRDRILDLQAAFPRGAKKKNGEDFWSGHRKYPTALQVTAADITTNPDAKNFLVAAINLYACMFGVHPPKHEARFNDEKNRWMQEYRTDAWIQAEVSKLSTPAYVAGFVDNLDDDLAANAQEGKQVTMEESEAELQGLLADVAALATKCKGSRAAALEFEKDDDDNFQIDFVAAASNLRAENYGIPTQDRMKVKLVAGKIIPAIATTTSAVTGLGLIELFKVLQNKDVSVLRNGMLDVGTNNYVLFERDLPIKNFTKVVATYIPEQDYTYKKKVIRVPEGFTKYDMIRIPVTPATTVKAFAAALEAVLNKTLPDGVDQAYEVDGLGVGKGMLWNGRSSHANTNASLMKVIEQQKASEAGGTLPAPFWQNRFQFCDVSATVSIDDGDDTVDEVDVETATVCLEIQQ

[3] = biological target: AMP-activated protein kinase, AMPK (Homo sapiens) (UniProt P54646+O43741+P54619+Q9UGJ0+Q9Y478+Q13131+Q9UGI9); experiment: AMP-dependent Kinase enzyme assay. An in vitro enzyme assay that detects ADP turnover that is directly proportional to AMPK activity. This uses naive AMPK that is activated during the assay with MK-8722; format: functional; conditions: 30 µM
[4] = biological target: Sialic acid-binding Ig-like lectin 9 (Homo sapiens) (UniProt Q9Y336); experiment: Hs-Siglec9 ALPHAscreen SOP 20170721; conditions: 10 µM
Chain of Sialic acid-binding Ig-like lectin 9 (Homo sapiens) (Q9Y336 whole entry): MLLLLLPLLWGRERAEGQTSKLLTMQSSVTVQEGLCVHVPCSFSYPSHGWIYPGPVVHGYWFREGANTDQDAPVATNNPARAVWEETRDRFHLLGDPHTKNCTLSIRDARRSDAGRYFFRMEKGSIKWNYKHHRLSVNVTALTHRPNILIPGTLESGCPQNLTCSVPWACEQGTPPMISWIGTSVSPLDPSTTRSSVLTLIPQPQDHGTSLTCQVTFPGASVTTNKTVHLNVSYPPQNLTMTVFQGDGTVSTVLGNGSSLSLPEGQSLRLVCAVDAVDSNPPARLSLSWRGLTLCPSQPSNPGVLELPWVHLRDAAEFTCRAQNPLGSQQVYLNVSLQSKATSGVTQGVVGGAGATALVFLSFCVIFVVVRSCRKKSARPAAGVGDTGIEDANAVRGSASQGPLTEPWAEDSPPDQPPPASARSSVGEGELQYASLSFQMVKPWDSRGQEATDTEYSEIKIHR

Trypanosoma cruzi = experiment: Trypanosoma cruzi phosphomannomutase and mannose-1-phosphate guanylyltransferase assay; format: functional; conditions: 10 µM
[5] = biological target: T2, Arginase-2, mitochondrial (Homo sapiens) (UniProt P78540); experiment: in vitro enzyme assay to detect the production of urea directly proportional to the activity of Arginase II; format: functional; conditions: 33.3 µM; note: in the data most compounds retested in dose-response had high values
T2 sequence (whole entry): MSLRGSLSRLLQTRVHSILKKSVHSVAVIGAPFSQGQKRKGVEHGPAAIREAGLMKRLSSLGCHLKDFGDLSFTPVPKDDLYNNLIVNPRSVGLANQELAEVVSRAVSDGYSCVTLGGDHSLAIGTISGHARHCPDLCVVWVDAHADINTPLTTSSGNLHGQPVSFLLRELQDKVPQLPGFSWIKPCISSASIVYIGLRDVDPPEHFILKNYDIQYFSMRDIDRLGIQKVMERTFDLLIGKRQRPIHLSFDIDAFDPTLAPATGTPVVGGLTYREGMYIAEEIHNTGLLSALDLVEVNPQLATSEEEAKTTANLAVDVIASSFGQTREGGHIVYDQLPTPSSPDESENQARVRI

[6] = biological target: T3, Proteasome subunit beta (Trypanosoma cruzi) (UniProt O96673); experiment: Trypanosoma cruzi proteasome chymotrypsin-like activity (TcProtChymo) assay.; note: in the data most compounds retested in dose-response had high values; format: functional; conditions: 9.37 µM
T3 sequence (whole entry): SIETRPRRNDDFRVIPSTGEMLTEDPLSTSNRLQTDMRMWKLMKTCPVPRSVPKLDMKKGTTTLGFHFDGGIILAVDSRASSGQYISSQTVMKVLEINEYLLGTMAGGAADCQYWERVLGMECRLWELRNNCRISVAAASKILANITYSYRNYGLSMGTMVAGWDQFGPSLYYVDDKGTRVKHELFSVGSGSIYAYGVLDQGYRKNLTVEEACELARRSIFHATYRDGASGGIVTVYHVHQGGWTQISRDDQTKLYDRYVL

Homo sapiens = organism: Homo sapiens; experiment: To identify inhibition of the IFN signalling (Jak-Stat) pathway via expression of an eGFP reporter gene under the control of an IFN-stimulated response element (ISRE) containing MxA promoter.; format: functional; conditions: 30 µM
[7] = biological target: T4, Tyrosyl-tRNA synthetase, putative (Trypanosoma cruzi (strain CL Brener)) (UniProt Q4DSP6); experiment: Trypanosoma cruzi tyrosyl tRNA synthetase (TcYRS) _High Tyrosine SOP; format: functional; conditions: 30 µM; note: in the data most compounds retested in dose-response had high values
T4 sequence (whole entry): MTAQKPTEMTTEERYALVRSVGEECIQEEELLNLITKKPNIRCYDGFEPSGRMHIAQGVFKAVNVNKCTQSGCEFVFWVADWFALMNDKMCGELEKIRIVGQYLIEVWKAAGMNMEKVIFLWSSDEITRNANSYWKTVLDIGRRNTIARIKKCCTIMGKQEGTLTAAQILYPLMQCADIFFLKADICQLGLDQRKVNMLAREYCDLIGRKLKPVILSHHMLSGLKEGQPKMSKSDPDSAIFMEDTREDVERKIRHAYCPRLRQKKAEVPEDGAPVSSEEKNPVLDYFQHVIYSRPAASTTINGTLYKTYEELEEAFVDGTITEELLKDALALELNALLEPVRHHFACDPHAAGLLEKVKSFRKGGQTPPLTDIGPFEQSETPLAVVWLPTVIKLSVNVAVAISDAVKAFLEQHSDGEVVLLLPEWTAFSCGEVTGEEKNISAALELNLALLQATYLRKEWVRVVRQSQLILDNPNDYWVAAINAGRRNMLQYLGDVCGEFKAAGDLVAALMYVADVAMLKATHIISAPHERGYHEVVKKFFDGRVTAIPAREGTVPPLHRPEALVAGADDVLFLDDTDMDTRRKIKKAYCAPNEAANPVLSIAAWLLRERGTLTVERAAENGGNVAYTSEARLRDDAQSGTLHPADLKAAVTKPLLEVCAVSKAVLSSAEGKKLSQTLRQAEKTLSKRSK

[8] = biological target: T4, Tyrosyl-tRNA synthetase, putative (Trypanosoma cruzi (strain CL Brener)); experiment: Trypanosoma cruzi tyrosyl tRNA synthetase (TcYRS) SOP; format: functional; conditions: 30 µM
[9] = biological target: Chromo domain-containing protein 1 (Saccharomyces cerevisiae (strain ATCC 204508 / S288c) (Baker's yeast)) (UniProt P32657); experiment: ScCHD-1 Enzyme Inhibition Assay; format: functional; conditions: 30 µM; note: in the data most compounds retested in dose-response had high values
Chain of Chromo domain-containing protein 1 (Saccharomyces cerevisiae (strain ATCC 204508 / S288c) (Baker's yeast)) (P32657 whole entry, the tested form may be a part): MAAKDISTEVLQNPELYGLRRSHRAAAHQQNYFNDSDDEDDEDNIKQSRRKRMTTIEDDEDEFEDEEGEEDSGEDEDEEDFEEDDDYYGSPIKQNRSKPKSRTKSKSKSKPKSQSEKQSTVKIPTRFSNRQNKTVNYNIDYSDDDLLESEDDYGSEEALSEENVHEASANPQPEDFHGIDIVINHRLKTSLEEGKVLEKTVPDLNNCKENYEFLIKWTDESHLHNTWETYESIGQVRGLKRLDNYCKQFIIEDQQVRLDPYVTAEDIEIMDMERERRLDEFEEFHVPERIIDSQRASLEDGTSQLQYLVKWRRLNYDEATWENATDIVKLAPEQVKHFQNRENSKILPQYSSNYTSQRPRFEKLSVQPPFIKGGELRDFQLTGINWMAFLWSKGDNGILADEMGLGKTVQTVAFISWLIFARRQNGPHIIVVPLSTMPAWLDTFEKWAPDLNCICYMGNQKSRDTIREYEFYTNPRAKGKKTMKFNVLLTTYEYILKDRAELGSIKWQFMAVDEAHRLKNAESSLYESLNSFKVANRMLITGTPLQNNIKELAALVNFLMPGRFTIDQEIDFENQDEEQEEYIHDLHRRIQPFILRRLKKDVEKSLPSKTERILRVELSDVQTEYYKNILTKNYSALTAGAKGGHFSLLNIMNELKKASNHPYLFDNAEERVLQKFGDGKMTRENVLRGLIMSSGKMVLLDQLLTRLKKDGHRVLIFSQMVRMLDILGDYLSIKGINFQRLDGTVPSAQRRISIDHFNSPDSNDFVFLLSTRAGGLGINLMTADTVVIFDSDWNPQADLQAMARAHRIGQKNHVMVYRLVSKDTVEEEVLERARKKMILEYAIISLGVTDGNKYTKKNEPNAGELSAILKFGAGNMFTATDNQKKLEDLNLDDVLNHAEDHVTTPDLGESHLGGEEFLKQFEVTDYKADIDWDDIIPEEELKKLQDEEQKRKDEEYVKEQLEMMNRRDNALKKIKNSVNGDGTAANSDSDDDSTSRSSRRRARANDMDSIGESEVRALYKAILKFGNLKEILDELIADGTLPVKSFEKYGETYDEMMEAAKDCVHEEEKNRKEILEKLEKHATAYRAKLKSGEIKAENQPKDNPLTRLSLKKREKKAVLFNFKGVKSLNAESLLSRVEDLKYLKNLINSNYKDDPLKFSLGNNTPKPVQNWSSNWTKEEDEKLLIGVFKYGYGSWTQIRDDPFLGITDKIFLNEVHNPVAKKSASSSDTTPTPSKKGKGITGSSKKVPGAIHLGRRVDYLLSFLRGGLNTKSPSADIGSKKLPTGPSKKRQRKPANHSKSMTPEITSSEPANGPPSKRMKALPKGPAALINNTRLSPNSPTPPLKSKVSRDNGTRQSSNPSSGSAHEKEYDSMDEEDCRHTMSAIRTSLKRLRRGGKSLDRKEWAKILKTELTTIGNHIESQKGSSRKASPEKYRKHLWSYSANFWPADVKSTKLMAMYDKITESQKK

Chain of Protein translocase subunit SecA (Escherichia coli (strain K12)) (P10408 whole entry): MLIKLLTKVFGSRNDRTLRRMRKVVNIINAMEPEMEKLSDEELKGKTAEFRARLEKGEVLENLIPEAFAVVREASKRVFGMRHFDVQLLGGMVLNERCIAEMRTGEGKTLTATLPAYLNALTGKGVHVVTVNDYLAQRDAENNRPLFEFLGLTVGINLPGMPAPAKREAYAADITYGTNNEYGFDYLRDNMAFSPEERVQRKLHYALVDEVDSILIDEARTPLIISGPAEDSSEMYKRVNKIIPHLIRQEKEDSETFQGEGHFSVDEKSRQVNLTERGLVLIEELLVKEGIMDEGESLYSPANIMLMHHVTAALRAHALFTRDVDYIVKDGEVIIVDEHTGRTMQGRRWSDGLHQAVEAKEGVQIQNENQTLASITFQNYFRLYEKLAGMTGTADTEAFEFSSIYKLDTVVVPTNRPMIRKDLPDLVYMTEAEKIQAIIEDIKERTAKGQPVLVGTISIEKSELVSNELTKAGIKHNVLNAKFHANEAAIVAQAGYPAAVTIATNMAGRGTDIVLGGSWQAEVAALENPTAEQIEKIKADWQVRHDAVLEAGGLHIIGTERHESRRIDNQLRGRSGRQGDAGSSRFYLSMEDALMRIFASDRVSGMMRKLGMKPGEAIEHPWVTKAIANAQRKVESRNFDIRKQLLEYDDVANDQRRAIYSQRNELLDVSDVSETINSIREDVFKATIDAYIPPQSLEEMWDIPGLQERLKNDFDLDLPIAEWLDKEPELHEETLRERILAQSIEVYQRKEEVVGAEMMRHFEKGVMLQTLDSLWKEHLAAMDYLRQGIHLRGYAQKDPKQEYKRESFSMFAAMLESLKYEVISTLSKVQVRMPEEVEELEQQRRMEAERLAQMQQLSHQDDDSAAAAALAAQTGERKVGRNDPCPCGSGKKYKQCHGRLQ

| Structure (SMILES) | Percent Effect [1] [%] | Percent Effect [2] [%] | Percent Effect [3] [%] | Percent Effect [4] [%] | Percent Effect (Trypanosoma cruzi) [%] | Percent Effect [5] [%] | Percent Effect [6] [%] | Percent Effect (Homo sapiens) [%] | Percent Effect [7] [%] | Percent Effect [8] [%] | Percent Effect [9] [%] |
| --- | --- | --- | --- | --- | --- | --- | --- | --- | --- | --- | --- |
| O=C(CC1CC1)NCc1cn2c(n1)CN(CC1CC1)CC2 | -3.1 | 13.3 | 16.6 | -9.15 | -3.54 | 1.63 | 10.7 | 3.1 | -3.19 | 8.97 | -5.22 |
| Cn1ccnc1CN(CCCO)C1CCCc2ccccc21 (configuration not stated) | -5.87 | 5.26 | 3.03 | 9.71 | 0.876 | -2.37 | 3.55 | 18.1 | 3.19 | 7.79 | -0.447 |
| O=S(=O)(Cc1ccccc1)N1CCCn2cnc(CN3CCCC3)c2C1 | -3.85 | 8 | 20.1 | -0.361 | -4.44 | -57.5 | 5.3 | -10 | 6.25 | -7.5 | -6.67 |
| CN(C)C(=O)N1CCOCC2(CCN(c3ccccn3)C2)C1 (configuration not stated) | -1.92 | -2.7 | -1.14 | -5.57 | -2.64 | 2.23 | 9.19 | -4.16 | 1.07 | 1.24 | -3.16 |
| Cc1ncsc1C(=O)N(C)Cc1ccncc1 | -4.37 | 10.5 | 3 | -5.42 | -6.58 | -2.68 | 16 | 23.6 | 1.47 | -7.32 | -6 |
| CCn1c(C)nnc1CN(C)C1CCN(CCc2ccncc2)C1 (configuration not stated) | -2.2 | 20.8 | -0.899 | 1.88 | 1.47 | -3.16 | 9.62 | 13.3 | 11.4 | 30.6 | -19.1 |
| CC[C@@]1(O)CCN(C(=O)c2ccc(-c3cccc(F)c3)cc2)C[C@H]1O | -2.8 | 4.17 | -2.66 | -8.29 | -3.6 | 0.883 | 13.3 | 16.4 | 2.1 | 10.3 | -3.01 |
| Cc1cccc(COC[C@@H]2CC[C@H]3[C@H](CCN3Cc3ccco3)O2)n1 | -0.0692 | 16.4 | -0.44 | 9.35 | 7.74 | -2.79 | 15.2 | -16.7 | 5.21 | 13.6 | -7.59 |
| Cc1ccc(CN(CCCn2ccnc2)Cc2c[nH]cn2)s1 | -8.11 | 9.46 | -4.5 | 6 | 0 | 1.62 | 11.4 | 9.27 | 9.68 | 14.3 | -25.7 |
| COCCO[C@@H]1CCN(C(=O)c2ccc(C)o2)[C@@H]1Cc1cnn(C)c1 | -5.35 | -2.7 | -1.64 | -4.98 | -2.54 | -2.08 | 7.69 | -13 | 0.99 | -1.22 | 4.49 |
| O=C(C1CCCc2[nH]ncc21)N1CCCCCC1 (configuration not stated) | -3.72 | 5.41 | -4.75 | 2.71 | -2.64 | -1.24 | 11.2 | 0.454 | 2.15 | 6.17 | -3.22 |
| O=C(C(CNCc1ccsc1)c1ccccc1)N1CCOCC1 (configuration not stated) | -5.96 | 5.2 | -2.02 | 3.85 | 1.87 | 5.52 | 6.49 | -32.4 | 1.07 | 1.24 | 1.41 |
| CCN1C(=O)C2(CCOCC2)c2cc(NC(=O)c3ccco3)ccc21 | -4.08 | 18.2 | -1.2 | 14.7 | 3.64 | -11 | 9.98 | 14.7 | 5.38 | 11.1 | 3.7 |
| c1coc(CN2CCCC3(COCCN(Cc4c[nH]nn4)C3)C2)c1 (configuration not stated) | -3.44 | 8 | 2.62 | 8.5 | -0.193 | -23.1 | 10.9 | -4.99 | 7.29 | 10 | -7.03 |
| CCOc1cc(F)ccc1NS(=O)(=O)c1cc(C)c(C(=O)O)s1 | -9.09 | 8.11 | -10.6 | 28.9 | 4.59 | 0.248 | 8.15 | -8.12 | -5.38 | -1.24 | -11.4 |
| O=C(NCc1csc(Br)c1)c1ccc(=O)[nH]n1 | -0.0216 | 6.33 | 0.358 | -1.84 | -3.18 | 4.95 | 6.86 | 13.1 | 4.17 | -10.1 | -8.89 |
| CSCCC1c2nc[nH]c2CCN1Cc1ccnc2ccccc12 (configuration not stated) | -3.26 | 10.7 | -26.6 | 14.2 | 4.38 | 5.73 | 25.5 | 10.9 | 9.29 | 6.17 | -4.91 |
| O=C(NCCN1CCCCCC1=O)c1ccn(-c2ccc(F)cc2)n1 | 1.12 | 13.5 | -9.65 | -9.89 | -6.51 | 0 | 15.5 | 24.8 | 4.43 | 16.1 | -5.87 |
| Cn1nc(CNC(=O)C2CC2)cc1C1CC1 | -5.14 | 18.2 | 3.71 | 7.61 | 2.27 | -4.52 | 4 | 6.02 | 0 | 11.5 | -7.39 |
| CCC1=N[C@@]2(CC[C@@H]3CN(S(=O)(=O)CC(C)C)C[C@@H]32)C(=O)N1C | -0.279 | 10.4 | 4.02 | 2.43 | -3.25 | 7.1 | 13.2 | -9.27 | 5.29 | 16.7 | -9.12 |
| CCn1cc2c(n1)CN(Cc1nccs1)CC2COCC1CC1 (configuration not stated) | -2.47 | 13.3 | 8.82 | 0.752 | -0.197 | 3.03 | 6.61 | 0.895 | 6.38 | 11.5 | -4.67 |
| CC(CN1CCOCC1)NC(=O)N(C)Cc1ccc(Cl)s1 (configuration not stated) | 0.481 | 10.5 | 2.51 | -1.81 | -6.91 | 0 | 13.3 | 3.75 | 6.38 | 13 | -2.62 |
